# PubChem BioAssay AID1347131 (National Center for Advancing Translational Sciences (NCATS), 2019)
# About 2,000 (0.49%) of roughly 410,000 compounds were called active. Another 8% or so got no clear call; they are omitted. The sample holds actives, similar compounds and a random draw of the others, so the mix is not that of the screen. A number with no mark means an inactive call. Calls follow the shape of the full dose curve; tested in HEK293 reporter line.
# Assay: qHTS Assay for Foot and Mouth Disease Virus Antivirals: Primary Screen against the MLPCN compound library; also: nearly all actives have a fitted effect of over 55% in size
# Conditions: FMDV antiviral cell-based qHTS; series mostly up to 57.9 µM; activity, negative = inhibition: at the top concentration
# Potency is read from the fitted curve at half-maximal effect.
SMILES,"activity, negative = inhibition [%]",Potency
CN1CCN(S(=O)(=O)c2cccc(C(=O)Nc3ccc(Br)cc3Br)c2)CC1,-42.5,–
Brc1ccc([C@H]2C=C[C@H]3CCCN4CC[C@H]2[C@@H]3[C@]42CO2)cc1,-43.9,–
Cc1cc(OCc2nc(-c3ccncc3)no2)cc(C)c1Cl,-36.6,–
CCOC(=O)NC(=O)/C(C#N)=N/Nc1c(F)cccc1F,-29.8,–
COc1ccc(C(C)=O)cc1COC(=O)CNC(=O)c1ccccc1F,-36.6,–
Cc1ccc(C(=O)O/N=C(\N)Cc2ccc([N+](=O)[O-])cc2)c(Cl)c1,-38.9,–
Cc1ccccc1-n1c(SCc2c(C)noc2C)nnc1-c1c[nH]c2ccccc12,-30.2,–
Cc1ccc(-n2ncc3c(N4CCCCC4)ncnc32)cc1,-57.3,–
Cc1ccc(C2=Nc3ccccc3NC(c3ccncc3)=N2)cc1,-31,–
Cc1cccc(C(=O)O)c1NC(=O)c1ccc(F)cc1,-30.2,–
O=c1[nH]c(SCc2ccccc2Cl)nc2c1cnn2-c1ccccc1,-30.8,–
CC(C)[C@@H](C(=O)N1CCN(Cc2ccc3c(c2)OCO3)CC1)n1nnc2ccccc2c1=O,-39.5,–
CC(C)(C)n1ncc2c(=O)n(CC(=O)NCc3ccccc3)cnc21,–,20 µM (active)
CSc1ccc(/C=C/c2nc3ccccc3n2S(=O)(=O)c2ccc(F)c(C)c2)cc1,–,20 µM (active)
O=C(c1ccc(=O)n(Cc2ccccc2)n1)N1CCN(C/C=C/c2ccccc2)CC1,–,15.8 µM (active)
N#Cc1ccccc1Sc1ccccc1C(=O)OCC(=O)NC12CC3CC(CC(C3)C1)C2,-33.5,–
Fc1ccccc1-c1csc(=Nc2cccnc2)n1CCCn1ccnc1,-40,–
O=C(Nc1ccc(NC(=O)c2cc3ccccc3o2)cc1)c1ccc2c(c1)OCCO2,-26.3,–
CC1CCCCN1C(=O)CSc1c2c(nc3cc(Cl)ccc13)CCCC2 (centres undefined),-37.7,–
NC(=O)c1cccn(Cc2ccc(C(F)(F)F)cc2)c1=O,-36.5,–
Cc1cc2nc(N3C(=O)CNC3=S)sc2cc1C,–,20 µM (active)
Nc1cccc2c1C(=O)N(CCOc1ccccc1F)C2=O,–,15.8 µM (active)
COc1cccc2cc(C(=O)NCc3ccc(Cl)cc3)c(=N)oc12,-64.3,–
CCn1c(SCC(=O)Nc2cccc(NC(C)=O)c2)nc2c([nH]c3ccccc32)c1=O,-30.1,–
O=C(O)c1ccc(N/N=C/c2cc(Br)cs2)cc1,–,11.2 µM (active)

SMILES,"activity, negative = inhibition [%]",Potency
Fc1ccc(CN2CCN3CCCC3C2C2CCCCC2)cc1F (centres undefined),-43.8,–
Cc1nc(SCC(=O)NCCc2ccccc2)nc(C)c1C,-17.8,–
CC(C)(C)NC(=O)c1ccc(COc2ccc(Cl)cc2Cl)o1,-39.1,–
Cc1ccc(NC(=O)c2ccc(NC(=O)c3ccccc3)cc2)cc1C,-26.7,–
CN(C)Cc1n[nH]c(=O)c2ccccc12,0.231,–
O=C(NNC(=O)c1ccc2c(=O)n3c(nc2c1)CCC3)c1cccc(Cl)c1,-31.4,–
Cc1ccc(-c2ccnc3nc(Sc4ncc(C(F)(F)F)cc4Cl)nn23)cc1,-40.4,–
COc1ccc(Nc2ccc(N3C(=O)CC(C)C3=O)cc2[N+](=O)[O-])cn1 (centres undefined),-35.4,–
O=C(C1COc2ccccc2O1)N1CCN(S(=O)(=O)c2ccccc2)CC1 (centres undefined),-32.6,–
CCOC(=O)C1CCCN(S(=O)(=O)c2cc3c(cc2Cl)NC(=O)CO3)C1 (centres undefined),-31,–
COc1cc(C(=O)Nc2ccccc2C(=O)Nc2ccccn2)cc(OC)c1OC,-30.3,–
Cc1ccc(/C=C/c2nc3ccccc3c(=O)n2CCc2ccccc2)cc1,-32.9,–
Cc1ccc(C(=O)N2CCN(c3nc4ccccc4n3C)CC2)cc1,-32,–
Cc1ccc(OCc2nc(-c3ccccn3)no2)c(Br)c1,–,20 µM (active)
CC(C)c1cc(Br)c(NC(=O)Nc2cccnc2)c(Br)c1,-33.2,–
CC(C)C(=O)N1CCN(c2nc(-c3ccccc3)c3c(c2C#N)CCCC3)CC1,–,22.4 µM (active)
COC(=O)C1=C(C)N(c2cccc3ccccc23)C(=O)C1,-41.1,–
CCOC(=O)CC1(C)NC(C(=O)O)C(C)(C)S1 (centres undefined),0,–
Cc1ccc(C)c(Nc2cc(C)nc3ccccc23)c1,-30.6,–
CCC(=O)N1CCc2cc(S(=O)(=O)CCC(=O)N3CCN(c4ccc(C(C)=O)cc4)CC3)ccc21,-30.2,–
COc1ccccc1CN1C(=O)c2cccc3cccc(c23)C1=O,-31,–
CCc1ccc(S(=O)(=O)N/N=C\c2ccc3c(c2)OCO3)cc1,108,–
COc1cc(CNc2ncnc3c2ncn3[C@H]2CN(Cc3ccc(F)cc3)C[C@@H](CO)O2)cc(OC)c1OC,-34,–
Cc1onc(-c2ccccc2)c1C(=O)n1nnc2ccccc21,-36.4,–
CN(C)/C=C/C(=O)c1cccc(Oc2ncccn2)c1,-52.2,–

SMILES,"activity, negative = inhibition [%]",Potency
O=C(NCCc1nc(-c2ccc(F)cc2)no1)c1ccc(F)cc1,-36.1,–
Cc1cccc(C)c1NC(=O)Cn1c(=O)n(Cc2ccco2)c(=O)c2ccc(C(=O)NC3CCCC3)cc21,-30.3,–
COc1cccc2cc(C(=O)Nc3cccc(C)n3)c(=O)oc12,–,8.91 µM (active)
COc1cc(/C=C2\SC(=S)N(CC(=O)NC(C)(C)C)C2=O)cc(OC)c1OC,-30.8,–
COc1ccc(-c2c3c(=O)n(C)c(=O)n(C)c3c3c(-c4ccccc4)nc4ccccc4n23)cc1,-18,–
COc1ccccc1C(CNC(=O)c1ccc(OCc2c(C)noc2C)cc1)N1CCCC1 (centres undefined),-34.6,–
Cc1ccc(S(=O)(=O)N2CCN(C(=O)/C=C/c3ccccc3)CC2)cc1C,-31.7,–
CC(Sc1nc2ccccc2c(=O)n1CC1CCCO1)C(=O)N(C)c1ccccc1 (centres undefined),-30.8,–
C=CC[C@@H](CC(=O)OC(C)(C)C)C(=O)OC[C@@H]1CCCN1C(=O)[C@@H](CC=C)CC(=O)N[C@H](CO)Cc1ccccc1,–,14.1 µM (active)
COc1ccc(CCNC(=S)N2CCC(C(=O)c3ccc(F)cc3)CC2)cc1OC,-11.8,–
O=C(Nc1ccc2ccccc2c1)c1ccccc1O,–,14.1 µM (active)
COc1ccccc1C(=O)Nc1ccc(-c2cc(C(F)(F)F)nn2-c2ccccc2)cc1,-36.9,–
COc1ccc(C(CC(=O)Nc2cc([N+](=O)[O-])ccc2OC)c2ccccc2)cc1 (centres undefined),-39,–
Cc1cccnc1NC(=O)c1cc2ccccc2oc1=O,–,10 µM (active)
COc1ccccc1N1CCN(c2ncnc3c2cnn3-c2ccc(C)cc2)CC1,-32.8,–
CC(C)(C)c1ccc(C(=O)O/N=C(\N)c2ccccc2)cc1,-71.3,–
CC(C)(C)OC(=O)C[C@@H]1C/C=C\C[C@@H](CC(=O)N[C@@H](CO)Cc2ccccc2)C(=O)NC[C@@H](c2ccccc2)OC1=O,-31.5,–
CCOc1ccc(-c2nnc(-c3cccs3)o2)cc1,–,15.8 µM (active)
O=C(Nc1ccccc1)Nc1ccc(O)c2ccccc12,-12.1,–
CC1=[N+](C)c2ccc3ccccc3c2C1(C)C,-33.1,–
CSc1ccc(NC(=O)N2CC=C(n3c(=O)[nH]c4ccccc43)CC2)cc1,-19.7,–
CC(C)CNc1nc2c(c(=O)n(C)c(=O)n2C)n1Cc1cccc(Br)c1,-39.6,–
Cc1cc2nc(-c3nnnn3Cc3ccccc3)c(=O)[nH]c2cc1C,-30.4,–
CN1CCN(NC(=O)Nc2cc(Cl)cc(Cl)c2)CC1,-36.1,–
O=C(c1cc(-c2ccc(Cl)cc2Cl)on1)N1CCCC1,–,12.6 µM (active)

SMILES,"activity, negative = inhibition [%]",Potency
Cc1oc(-c2ccc(Cl)cc2)nc1CN1CCCC(C(=O)NCCCN2CCCC2=O)C1 (centres undefined),–,7.94 µM (active)
COC(=O)c1ccc(CSc2ccc3nnc(-c4ccc(F)cc4)n3n2)o1,-33.2,–
N#CC(=C=[N-])c1nc2ccccc2nc1-[n+]1ccccc1,-31.6,–
CCOCCCNC(=S)N1CCN(c2nc(-c3ccccc3)cs2)CC1,-30.3,–
c1csc(Cn2nnnc2CN2CCN(c3nc4ccccc4s3)CC2)c1,–,17.8 µM (active)
CCCCC(=O)N1CCN(c2nc3c(C)c(C)ccc3s2)CC1,-31.7,–
Cc1ccccc1-c1nc(CN2CCC(C(=O)NC3CCN(Cc4ccccc4)CC3)CC2)c(C)o1,-29.5,–
COc1cccc(-c2nc(CS(=O)(=O)CC(=O)NCCCc3ccccc3)c(C)o2)c1,-31.5,–
COc1ccccc1Nc1cc(C)nc2c(C)ccc([N+](=O)[O-])c12,-34.1,–
Cc1ccc(-n2ncc3c(N4CCN(c5ccc(F)cc5)CC4)ncnc32)cc1,-27.8,–
CCn1cc(C(=O)OCC(=O)OC2CC(C)CCC2C(C)C)c(=O)c2ccc(C)nc21 (centres undefined),–,22.4 µM (active)
COc1ccc(-c2csc(N3C(=O)CNC3=S)n2)cc1,–,10 µM (active)
O=C(Nc1ccc(Br)cc1)c1cccc(N2C(=O)C3CCCCC3C2=O)c1 (centres undefined),-34.9,–
COc1ccc(-c2noc(C3CC(=O)N(c4cc(C)cc(C)c4)C3)n2)cc1 (centres undefined),-32.6,–
CC1(C(=O)Nc2cccc(Oc3ccccc3)c2)CCN1Cc1cccc2c1OCO2 (centres undefined),-31.1,–
CCC1Sc2ccc(S(=O)(=O)CCC(=O)NCc3ccco3)cc2NC1=O (centres undefined),-39.4,–
COc1ccccc1N1CCN(Cc2cc(=O)oc3cc(C)ccc23)CC1,-37.9,–
Cn1c(=O)[nH]c(=O)c2c1nc(N1CCCCC1)n2CCOc1ccccc1,-35.2,–
CCOC(=O)c1cc(-c2ccccc2)sc1NC(=O)CCN1C(=O)c2ccccc2C1=O,-32.5,–
Cc1ccc(-c2noc(CCC(=O)NCCN3CCc4ccccc4C3)n2)cc1,-32.9,–
COc1ccc(CCNc2nc(-c3ccc(OC)c(OC)c3)cc(C(F)(F)F)n2)cc1OC,-30.5,–
Brc1ccc(-c2cn3ccccc3n2)cc1,–,11.2 µM (active)
COc1cc(NC(=O)Nc2cccc(Cl)c2)c(C(=O)O)cc1OC,-14.1,–
CCc1cccc(C)c1Nc1c(-c2ccccc2)nc2sccn12,-32,–
